Reference: PubChem BioAssay
The source made the active and inactive calls. Unless noted, how the calls were made is not given here.

Experiments:
[1] = test system: Wnt5a (protein binding on small-molecule microarray); test: small molecules binding Wnt5a protein – biophysical, small-molecule microarray, 635/667 nm fluorescence, primary screen (AID 1142); settings: 635 nm fluorescence, higher = more signal;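 further: fluorescence read at 667 nm with signal to noise per printed feature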
[2] = ATP-based viability of Huh7 replicon cells – cell-based, CellTiter-Glo luminescence, basal, 48 h, cytotoxicity control for HCV replication inhibitor project, primary screen (AID 1143); settings: higher = more signal, called active from +8 up or from −8 down;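 further: Huh7 hepatoma cells carrying a hepatitis C replication reporter with no stimulus; test concentration not given here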
[3] = Pseudomonas biofilm growth suppression – PAO1 strain, BacTiter-Glo luminescence, LB-PBS, primary screen (AID 1144); settings: P. aeruginosa PAO1 biofilm, 12 h, higher = more signal
[4] = basal CRE-LacZ reporter activity in PC12 – cell-based, unstimulated, primary screen (AID 1145); settings: no forskolin, luminescence, 4.5 h, higher = more signal, called active from +8 up or from −8 down
[5] = forskolin-driven CRE-LacZ activity in PC12 – cell-based, CRE-LacZ reporter, forskolin-stimulated, primary screen (AID 1146); settings: luminescence, 4.5 h, higher = more signal, called active from +8 up or from −8 down;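 further: PC12 cells with 6xCRE LacZ reporter stimulated by forskolin 10 µM; beta-galactosidase reporter signal reflecting CREB driven transcription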
[6] = target: Streptavidin (Streptomyces avidinii) (UniProt P22629); test: compounds binding control protein streptavidin – biophysical, small-molecule microarray, 635/667 nm fluorescence, artefact control for SMM compound annotation, primary screen (AID 1147); settings: higher = more signal;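 further: signal reflects streptavidin binding to arrayed compounds as a control protein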
[7] = probe aInhba binding on compound microarray – biochemical, small-molecule microarray, 635/667 nm fluorescence, primary screen (AID 1148); settings: higher = more signal;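 further: score merges 667nm spot fluorescence with signal-to-noise for antibody binding to printed compounds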
Torsin-1A (Homo sapiens) [8] = target: Torsin-1A (Homo sapiens) (UniProt O14656); test: TOR1A wild-type binding on microarray – cell lysate, small-molecule microarray, lysate, 635/667 nm, primary screen (AID 1149); settings: COS7 hTOR1A-WT lysate, 635 nm fluorescence, higher = more signal
Torsin-1A (Homo sapiens) [9] = target: Torsin-1A (Homo sapiens) (UniProt O14656); test: torsin A mutant lysate binding on microarrays – cell lysate, small-molecule microarray, COS7 lysate, 635/667 nm fluorescence, primary screen (AID 1150); settings: COS7 hTOR1A mutant lysate, 635 nm fluorescence, higher = more signal;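 further: score pools 667 nm emission and signal to noise measuring lysate protein binding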
[10] = test system: Sonic hedgehog protein (Shh); test: Sonic hedgehog microarray binding compounds – biochemical, small-molecule microarray, 635/667 nm fluorescence, primary screen (AID 1151); settings: 635 nm fluorescence, higher = more signal;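 further: Shh protein binding to compounds spotted on small-molecule microarray slides; score combines spot fluorescence intensity with signal-to-noise across triplicate slides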
[11] = optical density shifts of acrAB sulA E. coli – strain DRC41, OD650, 48 h, E. coli filamentation inducer project, primary screen (AID 1152); settings: higher = more signal, called active from +8 up or from −8 down;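 further: E. coli MC1000 strain DRC41 lacking acrAB efflux pump and sulA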
[12] = probe aLefty1 binding on compound microarray – biochemical, small-molecule microarray, 635/667 nm fluorescence, primary screen (AID 1153); settings: higher = more signal;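 further: score merges spot fluorescence with signal-to-noise ratio from the scanned slide images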
[13] = plasmodial surface anion channel blockers, osmotic lysis – cell-based, P. falciparum Indochina, OD700, 1 h, primary screen (AID 1154); settings: P. falciparum Indochina infected RBC osmotic lysis, higher = more signal, called active from +8 up or from −8 down
[14] = plasmodial surface anion channel blockers, osmotic lysis – cell-based, P. falciparum Indochina, OD700, 2 h, primary screen (AID 1155);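 further: lysis reports solute entry through the parasite surface anion channel PSAC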; settings: P. falciparum Indochina infected erythrocytes, higher = more signal, called active from +8 up or from −8 down
[15] = changes in parasitized red cell lysis, either direction – P. falciparum Indochina, OD700, 3 h, PSAC antagonist project, primary screen (AID 1156); settings: P. falciparum-infected erythrocytes, osmotic lysis, higher = more signal, called active from +8 up or from −8 down
[16] = plasmodial surface anion channel blockers, osmotic lysis – cell-based, P. falciparum Indochina, OD700, 18 h, primary screen (AID 1157); settings: P. falciparum Indochina infected erythrocytes, osmotic lysis OD700, 18 h; higher = more signal, called active from +8 up or from −8 down
[17] = S6 kinase pathway phospho-S6 level changes – cell-based, A549, cytoblot, luminescence, serum-stimulated, primary screen (AID 1158); settings: 5 h, higher = more signal;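 further: serum-stimulated A549 lung adenocarcinoma cells; signal is phosphorylated S6 detected by cytoblot immunostaining with HRP secondary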
[18] = target: NADPH oxidase 2 (Homo sapiens) (UniProt P04839); test: compounds shifting NOX2 Amplex Red fluorescence – cell-based, HEK293-NOX2, PMA-stimulated, NOX inhibitor project, primary screen (AID 1159); settings: 45 min, higher = more signal, called active from +8 up or from −8 down; further: test concentration not given here
[19] = target: NADPH oxidase 4 (Homo sapiens) (UniProt Q9NPH5); test: compounds shifting NOX4 Amplex Red fluorescence – cell-based, HEK293-NOX4, tetracycline-induced, NOX inhibitor project, primary screen (AID 1160); settings: HEK293-NOX4, Amplex Red H2O2 fluorescence, 45 min; higher = more signal, called active from +8 up or from −8 down
[20] = target: NADPH oxidase 5 (Homo sapiens) (UniProt Q96PH1); test: compounds shifting NOX5 Amplex Red fluorescence – cell-based, HEK293-NOX5, NOX inhibitor project, primary screen (AID 1161); settings: HEK293-NOX5, ionomycin, 45 min, higher = more signal
Chain of NADPH oxidase 5 (Homo sapiens) (Q96PH1 whole entry, looked up): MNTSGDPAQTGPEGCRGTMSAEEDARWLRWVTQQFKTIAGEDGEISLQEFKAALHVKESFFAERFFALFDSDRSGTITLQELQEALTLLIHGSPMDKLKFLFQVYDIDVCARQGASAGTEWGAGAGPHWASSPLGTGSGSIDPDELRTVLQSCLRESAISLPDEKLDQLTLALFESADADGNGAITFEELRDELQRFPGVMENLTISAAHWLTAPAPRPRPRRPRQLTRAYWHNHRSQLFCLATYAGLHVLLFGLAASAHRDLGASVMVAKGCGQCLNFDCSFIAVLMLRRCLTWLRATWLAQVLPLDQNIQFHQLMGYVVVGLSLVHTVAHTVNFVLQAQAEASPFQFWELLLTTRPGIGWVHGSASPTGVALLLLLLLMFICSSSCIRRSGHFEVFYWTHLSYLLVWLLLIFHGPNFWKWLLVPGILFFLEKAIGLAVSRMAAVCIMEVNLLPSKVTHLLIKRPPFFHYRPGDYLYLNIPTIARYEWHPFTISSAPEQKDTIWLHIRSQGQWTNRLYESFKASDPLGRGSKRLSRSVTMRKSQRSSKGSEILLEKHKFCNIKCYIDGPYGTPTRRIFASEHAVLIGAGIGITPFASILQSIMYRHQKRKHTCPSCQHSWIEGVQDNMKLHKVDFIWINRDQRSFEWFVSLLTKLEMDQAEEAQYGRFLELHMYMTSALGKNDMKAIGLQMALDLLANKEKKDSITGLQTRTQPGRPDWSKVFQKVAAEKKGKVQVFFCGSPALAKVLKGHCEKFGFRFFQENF

Chain of NADPH oxidase 4 (Homo sapiens) (Q9NPH5 whole entry, looked up): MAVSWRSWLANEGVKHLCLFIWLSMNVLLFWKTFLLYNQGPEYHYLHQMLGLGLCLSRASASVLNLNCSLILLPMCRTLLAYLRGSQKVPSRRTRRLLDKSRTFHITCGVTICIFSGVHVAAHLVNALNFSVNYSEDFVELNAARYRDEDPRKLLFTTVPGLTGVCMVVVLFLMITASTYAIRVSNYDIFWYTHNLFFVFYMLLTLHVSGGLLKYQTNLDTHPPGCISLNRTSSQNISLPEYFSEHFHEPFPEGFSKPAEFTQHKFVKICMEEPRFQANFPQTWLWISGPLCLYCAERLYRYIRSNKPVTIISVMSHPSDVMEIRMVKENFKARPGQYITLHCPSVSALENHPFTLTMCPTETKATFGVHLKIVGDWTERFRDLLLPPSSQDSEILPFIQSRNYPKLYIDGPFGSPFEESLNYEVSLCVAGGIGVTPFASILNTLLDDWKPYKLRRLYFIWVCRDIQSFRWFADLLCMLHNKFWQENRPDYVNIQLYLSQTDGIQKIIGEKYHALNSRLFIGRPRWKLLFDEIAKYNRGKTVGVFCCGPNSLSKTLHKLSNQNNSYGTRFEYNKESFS
Chain of NADPH oxidase 2 (Homo sapiens) (P04839 whole entry, looked up): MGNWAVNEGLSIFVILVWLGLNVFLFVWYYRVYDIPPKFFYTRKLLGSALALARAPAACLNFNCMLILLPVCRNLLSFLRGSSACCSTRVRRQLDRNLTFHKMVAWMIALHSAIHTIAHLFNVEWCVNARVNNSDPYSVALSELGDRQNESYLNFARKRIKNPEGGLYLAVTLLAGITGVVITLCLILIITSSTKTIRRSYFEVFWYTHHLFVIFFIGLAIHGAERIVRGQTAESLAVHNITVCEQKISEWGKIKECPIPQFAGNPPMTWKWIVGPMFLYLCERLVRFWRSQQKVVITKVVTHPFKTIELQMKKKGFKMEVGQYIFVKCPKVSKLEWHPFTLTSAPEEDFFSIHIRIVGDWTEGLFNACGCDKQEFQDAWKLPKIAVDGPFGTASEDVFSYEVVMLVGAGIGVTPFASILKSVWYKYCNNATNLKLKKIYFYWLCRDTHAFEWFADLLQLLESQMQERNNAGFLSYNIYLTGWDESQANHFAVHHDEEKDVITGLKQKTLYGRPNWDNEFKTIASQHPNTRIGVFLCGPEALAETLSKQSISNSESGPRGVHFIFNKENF
Chain of Torsin-1A (Homo sapiens) (O14656 whole entry, looked up): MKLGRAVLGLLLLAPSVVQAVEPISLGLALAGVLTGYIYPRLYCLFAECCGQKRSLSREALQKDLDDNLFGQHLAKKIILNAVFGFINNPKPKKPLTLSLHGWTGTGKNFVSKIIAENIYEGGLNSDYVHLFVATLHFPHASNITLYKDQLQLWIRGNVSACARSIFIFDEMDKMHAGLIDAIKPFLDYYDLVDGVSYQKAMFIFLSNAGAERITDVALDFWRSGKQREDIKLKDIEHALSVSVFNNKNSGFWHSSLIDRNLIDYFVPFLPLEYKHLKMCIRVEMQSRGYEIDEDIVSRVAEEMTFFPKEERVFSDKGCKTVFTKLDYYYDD
Chain of Streptavidin (Streptomyces avidinii) (P22629 whole entry, looked up): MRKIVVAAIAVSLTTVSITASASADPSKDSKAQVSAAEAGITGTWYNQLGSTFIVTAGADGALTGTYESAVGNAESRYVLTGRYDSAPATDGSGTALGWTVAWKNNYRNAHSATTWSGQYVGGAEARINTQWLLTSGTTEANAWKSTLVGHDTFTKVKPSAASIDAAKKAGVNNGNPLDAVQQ

Structure (SMILES)	composite z-score [1]	z-score [2]	z-score [3]	z-score [4]	z-score [5]	composite z-score [6]	composite z-score [7]	composite z-score (Torsin-1A (Homo sapiens) [8])	composite z-score (Torsin-1A (Homo sapiens) [9])	composite z-score [10]	z-score [11]	composite z-score [12]	z-score [13]	z-score [14]	z-score [15]	z-score [16]	z-score [17]	z-score [18]	z-score [19]	z-score [20]
C=CC1c2cc(O)c(OC)cc2CCN1C (stereo not given)	-0.148	0.235 (inactive)	0.51 (inactive)	0.182 (inactive)	-0.439 (inactive)	-0.0377	-0.0695	-0.45	-0.231	-0.881	-0.664 (inactive)	-0.101	0.994 (inactive)	-0.152 (inactive)	-0.969 (inactive)	-0.214 (inactive)	-0.466	-4.27 (inactive)	-2.63 (inactive)	-3.08
CC1CC/C=C\[C@H]2OC34C=CCN(Cn5nnc6ccccc65)C(=O)[C@H]3N(CCCCCCO)C(=O)[C@@H]4C2C(=O)O1 (stereo not given in full)	-0.755	0.835 (inactive)	-1.18 (inactive)	-0.0859 (inactive)	0.19 (inactive)	-0.399	-0.12	-1.51	-1.11	-0.415	0.699 (inactive)	0.0999	0.59 (inactive)	-0.139 (inactive)	-0.248 (inactive)	0.527 (inactive)	1.2	1.02 (inactive)	0.515 (inactive)	2.37
C=C(C)[C@@H]1CC=C(C(O)C2C=CC3C(=O)N(C)C(=O)C3N2Nc2ccc([N+](=O)[O-])cc2[N+](=O)[O-])CC1 (stereo not given in full)	0.291	-0.181 (inactive)	0.0728 (inactive)	2.16 (inactive)	0.386 (inactive)	0.707	-0.0762	0.414	1.14	0.413	-1.03 (inactive)	0.807	22.8 (active)	6.33 (inactive)	0.0383 (inactive)	1.46 (inactive)	-1.42	-0.188 (inactive)	0.811 (inactive)	2.85
CC(C)(C)N1CC=CC23O[C@@H]4/C=C\CCCOC(=O)C4[C@H]2C(=O)N(CCCO)[C@@H]3C1=O (stereo not given in full)	-0.285	0.317 (inactive)	1.68 (inactive)	-0.0697 (inactive)	-0.764 (inactive)	-0.773	-0.0112	0.585	0.645	0.941	-0.455 (inactive)	0.0927	0.46 (inactive)	0.223 (inactive)	-0.772 (inactive)	0.429 (inactive)	0.0241	1.63 (inactive)	0.724 (inactive)	2.51
O=C1O[C@@H](c2ccccc2)[C@@H](c2ccccc2)N2[C@@H](c3ccc(OCCO)cc3)[C@]3(C(=O)Nc4ccc(C#CC5(O)CCCCCC5)cc43)[C@@H](C(=O)Nc3nc4ccccc4s3)[C@H]12	0.41	-1.6 (inactive)	-0.213 (inactive)	0.685 (inactive)	-0.0048 (inactive)	1.44	0.0945	1.14	0.985	1.11	0.219 (inactive)	-0.0061	2.63 (inactive)	1.76 (inactive)	0.626 (inactive)	1.96 (inactive)	0.693	1.2 (inactive)	-1.33 (inactive)	0.52
